Data as given in the supplement of paper PMC11732987, “Enantioselective OTUD7B fragment discovery through chemoproteomics screening and high-throughput optimisation” (Communications Chemistry, 2025).

How the values were obtained:
Assay in all cases: log2 ratio of Biotin-Ahx-Ub-VS probe labelling (fragment/DMSO); higher = less target engagement (more negative = stronger competition), active = hit call of the paper (q ≤ 0.05, log2 ratio ≤ -1)
Conditions in all cases: compound concentration: 200 uM; treatment time: 3 h
OTUD6B = target: T1, OTUD6B (UniProt Q8N6M0)
T1 sequence (whole entry): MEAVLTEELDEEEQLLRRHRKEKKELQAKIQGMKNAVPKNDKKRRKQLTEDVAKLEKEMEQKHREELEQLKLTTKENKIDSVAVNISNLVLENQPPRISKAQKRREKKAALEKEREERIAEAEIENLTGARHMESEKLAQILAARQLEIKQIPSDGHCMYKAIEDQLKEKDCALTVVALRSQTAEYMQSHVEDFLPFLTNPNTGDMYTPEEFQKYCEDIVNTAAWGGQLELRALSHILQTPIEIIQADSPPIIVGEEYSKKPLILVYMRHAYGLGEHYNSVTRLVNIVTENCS
Outline: (§1)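 HEK293T lysate (495 µg per sample, in Tris/CHAPS/IGEPAL buffer with protease inhibitors) was exposed in triplicate for 3 h to fragment at 200 µM or to vehicle, then to Biotin-Ahx-Ub-VS at 0.5 µM final for 1 h. Labelled DUBs were enriched on NeutrAvidin, digested with LysC and trypsin, and analysed by diaPASEF LC-MS/MS. Spectronaut label-free quantities were normalised to the global median, and values are average log2 ratios of fragment over vehicle from an unpaired t-test. Only proteins with ≥2 unique peptides were used.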

OTUD7B = target: T2, OTUD7B (UniProt Q6GQQ9)
T2 sequence (whole entry): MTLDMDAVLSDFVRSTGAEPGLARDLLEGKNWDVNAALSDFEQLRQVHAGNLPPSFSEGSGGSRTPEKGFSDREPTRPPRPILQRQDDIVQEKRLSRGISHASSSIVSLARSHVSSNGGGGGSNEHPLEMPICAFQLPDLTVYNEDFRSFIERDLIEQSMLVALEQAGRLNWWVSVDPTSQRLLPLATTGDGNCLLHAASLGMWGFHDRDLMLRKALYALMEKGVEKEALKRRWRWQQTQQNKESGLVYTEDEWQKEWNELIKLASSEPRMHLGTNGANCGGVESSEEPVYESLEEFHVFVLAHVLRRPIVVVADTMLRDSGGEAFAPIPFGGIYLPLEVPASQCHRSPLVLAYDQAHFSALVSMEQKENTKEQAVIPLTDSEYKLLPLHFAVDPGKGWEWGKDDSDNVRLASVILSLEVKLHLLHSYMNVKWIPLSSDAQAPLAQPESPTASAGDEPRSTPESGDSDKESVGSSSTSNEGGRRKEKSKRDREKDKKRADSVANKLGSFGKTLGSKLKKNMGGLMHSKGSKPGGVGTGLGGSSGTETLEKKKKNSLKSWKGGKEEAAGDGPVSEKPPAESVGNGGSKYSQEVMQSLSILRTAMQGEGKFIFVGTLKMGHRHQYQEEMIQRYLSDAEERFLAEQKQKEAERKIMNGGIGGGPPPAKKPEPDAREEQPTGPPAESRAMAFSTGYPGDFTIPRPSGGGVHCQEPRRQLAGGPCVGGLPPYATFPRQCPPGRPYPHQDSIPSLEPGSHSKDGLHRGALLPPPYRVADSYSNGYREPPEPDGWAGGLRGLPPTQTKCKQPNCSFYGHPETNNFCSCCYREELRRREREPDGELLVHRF
Outline: as §1

PRPF8 = PRPF8 (UniProt Q6P2Q9)
Outline: as §1

PSMD7 = target: T3, PSMD7 (UniProt P51665)
T3 sequence (whole entry): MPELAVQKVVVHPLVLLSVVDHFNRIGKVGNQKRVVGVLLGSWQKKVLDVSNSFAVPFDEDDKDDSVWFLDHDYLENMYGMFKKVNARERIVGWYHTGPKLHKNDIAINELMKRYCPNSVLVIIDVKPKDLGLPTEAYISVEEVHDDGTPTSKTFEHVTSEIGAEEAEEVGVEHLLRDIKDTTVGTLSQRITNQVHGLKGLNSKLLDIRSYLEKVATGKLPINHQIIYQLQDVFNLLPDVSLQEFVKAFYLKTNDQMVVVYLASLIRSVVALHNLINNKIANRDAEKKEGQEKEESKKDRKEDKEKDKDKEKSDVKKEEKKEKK
Outline: as §1

UCHL1 = UCHL1 (UniProt P09936)
Outline: as §1

UCHL3 = target: T4, UCHL3 (UniProt P15374)
T4 sequence (whole entry): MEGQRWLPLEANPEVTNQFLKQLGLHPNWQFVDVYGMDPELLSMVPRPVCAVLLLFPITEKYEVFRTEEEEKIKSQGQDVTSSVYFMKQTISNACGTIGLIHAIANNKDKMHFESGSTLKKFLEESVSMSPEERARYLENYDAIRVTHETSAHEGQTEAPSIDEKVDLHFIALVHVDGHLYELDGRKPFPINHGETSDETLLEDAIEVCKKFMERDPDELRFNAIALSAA
Outline: as §1

UCHL5 = target: T5, UCHL5 (UniProt Q9Y5K5)
T5 sequence (whole entry): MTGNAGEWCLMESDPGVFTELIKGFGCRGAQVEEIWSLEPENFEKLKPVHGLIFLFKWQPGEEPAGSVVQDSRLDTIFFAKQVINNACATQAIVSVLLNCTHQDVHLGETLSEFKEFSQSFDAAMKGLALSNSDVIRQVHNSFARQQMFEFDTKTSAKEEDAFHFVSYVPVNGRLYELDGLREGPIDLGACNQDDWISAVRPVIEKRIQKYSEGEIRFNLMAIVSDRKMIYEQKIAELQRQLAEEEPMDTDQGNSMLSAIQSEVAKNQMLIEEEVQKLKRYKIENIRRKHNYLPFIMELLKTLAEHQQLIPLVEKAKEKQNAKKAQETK
Outline: as §1

USP10 = USP10 (UniProt Q14694)
Outline: as §1

USP15 = target: T6, USP15 (UniProt Q9Y4E8)
T6 sequence (whole entry): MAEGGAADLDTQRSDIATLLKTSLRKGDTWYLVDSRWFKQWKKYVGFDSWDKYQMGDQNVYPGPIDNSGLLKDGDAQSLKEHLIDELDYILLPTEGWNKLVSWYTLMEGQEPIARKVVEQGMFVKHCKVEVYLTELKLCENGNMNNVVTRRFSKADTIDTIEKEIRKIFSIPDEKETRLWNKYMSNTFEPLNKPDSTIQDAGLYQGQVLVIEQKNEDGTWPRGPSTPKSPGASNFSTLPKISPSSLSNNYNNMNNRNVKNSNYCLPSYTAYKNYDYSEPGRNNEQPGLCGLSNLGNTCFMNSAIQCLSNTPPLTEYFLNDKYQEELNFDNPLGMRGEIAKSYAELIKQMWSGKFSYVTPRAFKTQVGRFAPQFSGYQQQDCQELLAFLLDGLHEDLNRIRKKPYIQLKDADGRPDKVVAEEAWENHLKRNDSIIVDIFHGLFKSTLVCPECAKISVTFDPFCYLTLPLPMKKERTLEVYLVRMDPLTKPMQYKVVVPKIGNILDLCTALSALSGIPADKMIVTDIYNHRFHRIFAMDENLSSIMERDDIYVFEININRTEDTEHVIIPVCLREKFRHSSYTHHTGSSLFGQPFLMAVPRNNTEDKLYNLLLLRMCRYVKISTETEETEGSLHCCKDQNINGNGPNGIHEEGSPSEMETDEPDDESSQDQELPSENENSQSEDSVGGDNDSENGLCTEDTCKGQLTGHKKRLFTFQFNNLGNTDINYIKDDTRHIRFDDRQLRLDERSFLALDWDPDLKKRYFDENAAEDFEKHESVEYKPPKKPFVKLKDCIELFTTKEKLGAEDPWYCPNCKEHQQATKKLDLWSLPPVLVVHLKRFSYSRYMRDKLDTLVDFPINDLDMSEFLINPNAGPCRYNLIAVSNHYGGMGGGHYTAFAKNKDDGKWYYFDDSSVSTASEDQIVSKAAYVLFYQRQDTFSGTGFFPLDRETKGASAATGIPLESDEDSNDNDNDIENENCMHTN
Outline: as §1

USP16 = USP16 (UniProt Q9Y5T5)
Outline: as §1

Measured: log2 ratio of Biotin-Ahx-Ub-VS probe labelling

Chain of USP16 (Q9Y5T5 whole entry, looked up): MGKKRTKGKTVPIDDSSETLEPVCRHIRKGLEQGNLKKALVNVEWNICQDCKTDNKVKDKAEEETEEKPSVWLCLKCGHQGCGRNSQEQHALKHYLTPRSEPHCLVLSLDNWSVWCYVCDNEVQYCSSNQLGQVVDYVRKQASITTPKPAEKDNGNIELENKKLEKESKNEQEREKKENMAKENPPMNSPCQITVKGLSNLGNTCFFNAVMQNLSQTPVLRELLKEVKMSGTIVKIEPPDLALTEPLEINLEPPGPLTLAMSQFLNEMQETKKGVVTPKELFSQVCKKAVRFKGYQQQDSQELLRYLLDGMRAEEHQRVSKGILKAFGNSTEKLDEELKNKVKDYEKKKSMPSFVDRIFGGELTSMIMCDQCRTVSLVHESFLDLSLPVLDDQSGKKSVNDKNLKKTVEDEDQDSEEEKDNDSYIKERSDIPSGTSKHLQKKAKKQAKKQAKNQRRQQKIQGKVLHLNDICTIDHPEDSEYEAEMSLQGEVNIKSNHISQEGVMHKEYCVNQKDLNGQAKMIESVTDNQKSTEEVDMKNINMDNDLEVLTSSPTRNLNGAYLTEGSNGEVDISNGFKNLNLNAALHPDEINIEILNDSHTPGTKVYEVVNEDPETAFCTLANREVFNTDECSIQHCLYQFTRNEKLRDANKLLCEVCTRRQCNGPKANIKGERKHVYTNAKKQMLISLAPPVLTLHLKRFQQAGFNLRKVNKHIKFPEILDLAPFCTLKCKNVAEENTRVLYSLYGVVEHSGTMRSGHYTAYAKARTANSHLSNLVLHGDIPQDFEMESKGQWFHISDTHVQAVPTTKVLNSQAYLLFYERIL
Chain of UCHL1 (P09936 whole entry, looked up): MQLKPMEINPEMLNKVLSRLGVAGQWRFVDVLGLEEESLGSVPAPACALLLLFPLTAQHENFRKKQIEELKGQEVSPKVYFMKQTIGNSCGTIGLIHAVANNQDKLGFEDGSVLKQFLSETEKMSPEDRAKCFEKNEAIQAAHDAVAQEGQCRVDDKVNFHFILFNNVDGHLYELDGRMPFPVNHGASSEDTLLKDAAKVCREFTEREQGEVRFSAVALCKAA
Chain of USP10 (Q14694 whole entry): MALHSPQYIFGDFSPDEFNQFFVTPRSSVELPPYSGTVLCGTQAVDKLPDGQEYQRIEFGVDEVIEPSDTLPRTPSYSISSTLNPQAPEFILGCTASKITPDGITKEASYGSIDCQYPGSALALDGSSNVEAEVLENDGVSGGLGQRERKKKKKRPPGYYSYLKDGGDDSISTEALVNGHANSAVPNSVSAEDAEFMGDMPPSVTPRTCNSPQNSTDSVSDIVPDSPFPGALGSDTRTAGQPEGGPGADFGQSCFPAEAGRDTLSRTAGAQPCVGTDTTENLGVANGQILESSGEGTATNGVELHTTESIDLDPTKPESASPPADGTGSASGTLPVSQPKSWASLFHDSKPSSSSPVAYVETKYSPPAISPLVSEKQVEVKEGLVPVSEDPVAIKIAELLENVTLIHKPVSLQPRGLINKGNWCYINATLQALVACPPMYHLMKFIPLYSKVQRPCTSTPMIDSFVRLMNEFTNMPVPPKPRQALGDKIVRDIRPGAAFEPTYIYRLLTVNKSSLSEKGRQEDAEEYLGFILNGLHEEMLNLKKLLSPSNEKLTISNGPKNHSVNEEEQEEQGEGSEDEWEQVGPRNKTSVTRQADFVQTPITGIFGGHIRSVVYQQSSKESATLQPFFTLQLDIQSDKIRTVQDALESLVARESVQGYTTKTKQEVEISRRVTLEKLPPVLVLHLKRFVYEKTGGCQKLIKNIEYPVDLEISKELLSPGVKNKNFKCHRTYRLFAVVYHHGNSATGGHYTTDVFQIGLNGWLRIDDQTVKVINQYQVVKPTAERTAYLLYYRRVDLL

O=C(CCl)NCc1cccc(N2CCCC2=O)c1
active: USP16 -1
inactive: OTUD6B 0.058 | OTUD7B -0.585 | PRPF8 -0.0281 | PSMD7 -0.0566 | UCHL1 -0.979 | UCHL3 0.302 | UCHL5 -0.112 | USP10 0.0755 | USP15 0.049
